Hit rate of the full screen: of about 140,000 compounds, about 240 (0.17%) were called active. Another 9% or so got no clear call; they are omitted. The call rests on the fitted dose curve; in most records, active means well fitted inhibition curve with a large enough effect; inconclusive means small, poorly fitted or top-dose-only effect; inactive means no such curve, though single readings can be large or run the other way. The sample as a whole holds a higher share of actives than the screen did.
Test: Primary qHTS assay for inhibitors of alpha-synuclein gene (SNCA) expression; further: nearly all actives have a fitted effect of over 45% in size
Conditions: HEK-293 SNCA-luciferase knock-in, luminescence, 24 h; series mostly up to 57.2 µM; activity change, negative = inhibition: at the top concentration
Text: Assay Submitter (PI): Daniel R. Scoles Ph.D.
Department of Neurology, University of Utah, Salt Lake City, Utah
Accumulation of alpha-synuclein is a main underlying pathological feature of Parkinson's disease (PD) and alpha-synucleinopathies, for which lowering expression of the alpha-synuclein gene (SNCA) is a potential therapeutic avenue. Using a cell-based luciferase reporter of SNCA expression we performed a quantitative high throughput screen (qHTS) of 155,885 compounds in dose response. The screening assay was generated using genome editing to insert the luciferase gene downstream and in frame of the SNCA gene in HEK-293 cells (1). A viability counterscreen using GF-AFC was used to eliminate cytotoxic and false positive compounds. After in silico analysis (clustering, removal of frequent hitter nuisance chemotypes), inhibitor compounds from the primary screen were selected for follow up and re-tested at 11-doses in the SNCA-luc cells (luciferase and GF-AFC confirmation), and in CMV-luc expressing cell line to flag general transcriptional repressors.
Described herein are the results of the primary screen for SNCA inhibitors; decrease in luciferase signal (inhibition of the SNCA gene expression) is the desired output for this assay.
1. Dansithong, W., Paul, S., Scoles, D. R., Pulst, S. M., and Huynh, D. P. (2015) Generation of SNCA Cell Models Using Zinc Finger Nuclease (ZFN) Technology for Efficient High-Throughput Drug Screening. PLoS ONE 10, e0136930.
SEQUENCE No. (e.g., 1, 2, 3, etc.); […] (e.g., Cells, Incubation, Reagent, etc.); VALUE; DESCRIPTION
1; Cells; 4 uL; Dispense 1500 HEK-293-SNCA-luc cells/well into Greiner 1536-well white / solid bottom tissue culture treated plate. The plate was covered with metal lids with gas-exchange holes.
2; Incubate; 24 hours; Incubate at 37C, 5% CO2, 95% RH.
3; Compounds; 23 nL; Compounds and controls were transferred via a Kalypsys Pin Tool (Wako USA) equipped with a 1536-slotted pin array. The plate was covered with metal lids with gas-exchange holes.
4; Incubate; 24 hours; Incubate at 37C, 5% CO2, 95% RH.
5; Dispense; 1 uL; Dispense Gly-Phe-7-amino-4-trifluoromethylcoumarin (GF-AFC, prepared at 125 uM in PBS) was added. The plate was covered with metal lids with gas-exchange holes.
6; Incubate; 30 min; Incubate at 37C, 5% CO2.
7; Detector; Fluorescence; Measure fluorescence with ViewLux microplate reader (PerkinElmer) equipped with 405/10 excitation and 540/25 emission filters.
8; Dispense; 3 uL; Dispense ONE-Glo ([…]) lucifase detection reagent was added to each well. Plates were covered with metal lids with gas-exchange holes.
9; Incubate; 15 min; Incubate at room temperature.
10; Detector; Luminescence; Measure luminescence with ViewLux microplate reader (PerkinElmer) equipped with clear filters.
NOTES (numbers refer to sequence above)
1; HEK-293-SNCA-luc were cultured and suspended in phenol-red free DMEM (4.5 g/L glucose, 25 mM HEPES, cat #21063 (Thermo)).
3; Compounds were added to the assay plate in an 11-point intra plate dose response, 1:3 titration in DMSO with a final concentration range of […]. Vehicle-only plates, with DMSO being pin-transferred to every well, were inserted at the beginning of screening runs to confirm expected assay performance. Activity was normalized to wells containing medium only (-100% activity, full inhibition) and SNCA-luc cells treated with DMSO vehicle control (0% activity), contained on the same plate as test samples.
10; Signals were analyzed, and dose-response curves were fit using the Hill equation. Compounds in curve classes -1.1, -1.2, -2.1, -2.2 in the SNCA-luc assay were considered active. Compounds were eliminated from further consideration if also active (curve class -1.1, -1.2, -1.3, -1.4, -2.1, -2.2, -2.3, -2.4) in the GF-AFC cytotoxicity assay.
Potency means the concentration at half of the fitted maximal effect.

| SMILES | activity change, negative = inhibition | Potency |
| --- | --- | --- |
| Cn1ncc2c(C(=O)NCc3cccnc3)cc(C(C)(C)C)nc21 | -10.6% (inactive) | – |
| c1ccc(CNC[C@H]2Cn3cc(-c4ccccc4)nc3CO2)cc1 | 84.9% [at 87.6 µM] (inactive) | – |
| CCc1cccc2c(C(CC(=O)NC(C)CC)c3cccc(OC)c3)c[nH]c12 (stereo not drawn) | -2.41% (inactive) | – |
| O=C(NCC1Cn2cccc2CN1Cc1ccccc1)c1ccco1 (stereo not drawn) | 43.1% (inactive) | – |
| Cc1ccc(C(=O)N2CCCN(C(=O)C3CC3)c3ccccc32)cc1F | -19.9% (inactive) | – |
| COc1cccc(C(=O)N2CCCC(C(=O)N3CCC(c4nc5ccncc5[nH]4)C3)C2)c1 (stereo not drawn) | -0.429% (inactive) | – |
| O=C(C1CCCN(Cc2cccc(-c3ccc(F)cc3F)c2)C1)N1CCN(Cc2ccccc2)CC1 (stereo not drawn) | -16.7% (inactive) | – |
| Cc1nn2c(c1-c1ccccc1-c1ccccc1)N(CC1CC1)CCC2 | – | 2.51 µM (active) |
| Cc1ccc(OCC(=O)N2CCC(c3nn(C)c4c3COCC4)CC2)cc1 | 1.65% (inactive) | – |
| O=C(NC1CCCCC1)[C@H]1O[C@H](CCN2CCNCC2)CC[C@@H]1O | 9.12% [at 87.6 µM] (inactive) | – |
| Cc1ccc(S(=O)(=O)N2CCC3(CC2)C(=O)N(CC(=O)NC(C)C)CN3c2ccccc2)cc1 | -12.8% (inactive) | – |
| CCOc1cccc(CN2CCC3(CC2)CN(C)CC3COC)c1 (stereo not drawn) | 8.9% (inactive) | – |
| Cc1nnc(-c2cc(-c3ccccc3)ccn2)n1CCc1ccccc1 | 32.3% [at 87.6 µM] (inactive) | – |
| Cn1nc(C2CC2)cc1NC(=O)c1ccc(C(F)(F)F)cc1 | 124% [at 87.6 µM] (inactive) | – |
| COCc1nnc(NC(=O)C2c3ccccc3C(=O)N(C3CCCC3)C23CCCC3)s1 (stereo not drawn) | -14.1% (inactive) | – |
| CC1=C[C@@H](CN2CCCC2)[C@H](C(C)C)C[C@H]1Cc1nnc(-c2ccc([N+](=O)[O-])cc2)o1 | -27.7% [at 87.6 µM] (inactive) | – |
| CC(C)(C)c1csc(NC(=O)c2ccc3c(c2)OCCN(C2CCC2)C3)n1 | -24.7% [at 87.6 µM] (inactive) | – |
| COCCCn1c(C)cnc1CC1CCN(C(=O)CC2CCCCC2)CC1 | -4.37% (inactive) | – |
| CN1C(=O)[C@@H]2C[C@@H](O)CN2C2(CN(Cc3ccoc3)C2)C1=O | 20.6% [at 87.6 µM] (inactive) | – |
| N#Cc1ccc(CN2CCN(c3nccc(Cl)n3)C(=O)C2)cc1 | -0.594% [at 87.6 µM] (inactive) | – |

| SMILES | activity change, negative = inhibition | Potency |
| --- | --- | --- |
| Cc1nn2c(c1-c1ccccc1N1CCCC1)N(C(=O)c1ccc(Oc3ccccc3)cc1)CCC2 | 16.9% (inactive) | – |
| CCOc1cc(C)c(CN2C[C@@H](CN(C)C)C[C@H](CO)C2)cc1C(C)C | -24.3% (inactive) | – |
| CCN(CC)CCNC(=O)C1N(C(C)C)C(=O)C12CCCC2 (stereo not drawn) | 5.62% (inactive) | – |
| C[C@H](C(=O)N1Cc2ccccc2CC2(CCN(Cc3ccncc3)CC2)C1)c1ccccc1 | 12.6% (inactive) | – |
| O=C1NC2(CCCN([S+](=O)([O-])c3ccccc3)C2)COc2ccccc21 (stereo not drawn) | -3.78% (inactive) | – |
| CC(C)=CCC1(CO)CCCN(Cc2ccccc2OCCO)C1 (stereo not drawn) | -6.74% (inactive) | – |
| O=C(CCn1ccn2nc3c(c2c1=O)CCCC3)Nc1ccc(Cl)c(C(F)(F)F)c1 | 3.6% (inactive) | – |
| COc1cccc(-c2ccc(C(=O)N3CCC(C(=O)NCc4cccs4)CC3)cc2)c1 | 118% (inactive) | – |
| Cc1ccc(CN2CCOc3cc([S+](=O)([O-])N(C)C)ccc3C2)c(F)c1 | -6.31% [at 87.6 µM] (inactive) | – |
| CCN(CC)C(=O)CSc1nc2ccsc2c(=O)n1Cc1ccccc1Cl | -0.0876% (inactive) | – |
| O=C(NCc1cccc(F)c1)c1cccnc1N1CC2CC(C1)[C@H]1CCCC(=O)N1C2 (stereo partly drawn) | 14.2% (inactive) | – |
| O=C(NCC1CC1)c1ccc2nnc(Cc3ccc(Cl)cc3)n2c1 | -11.1% (inactive) | – |
| NCc1ccccc1-c1cccc(O)c1 | -17.9% [at 87.6 µM] (inactive) | – |
| COCCOCC1(CNS(=O)(=O)c2c(C)noc2C)C[C@@H](O)[C@@H](O)C1 (stereo partly drawn) | 4.32% [at 87.6 µM] (inactive) | – |
| O=S(=O)(c1ccccc1)N1CCC(CCOc2ccccc2)C1 (stereo not drawn) | -20.6% (inactive) | – |
| Cc1nc(N2CCC(NCCNc3ccncc3C)CC2)c2ccsc2n1 | -2.65% (inactive) | – |
| O=C(c1cccs1)N1CCCCCC1CN1CCCC1 (stereo not drawn) | 1.11% (inactive) | – |
| COc1ccc(C(=O)N2CCCC2C(=O)N2CCCC2c2nc3ccncc3[nH]2)cc1 (stereo not drawn) | -1.63% (inactive) | – |
| O=C(C1CCC(Cn2c(=O)c3sccc3n(Cc3ccccc3F)c2=O)CC1)N1CCCCC1 (stereo not drawn) | – | 25.1 µM (active) |
| COc1cccc(CNC(=O)N2CCCC3(C2)Nc2cccnc2NC3=NC2CCCC2)c1 (stereo not drawn) | -21.6% (inactive) | – |

| SMILES | activity change, negative = inhibition | Potency |
| --- | --- | --- |
| CCOC(=O)C1(Cc2ccc(F)cc2F)CCCN(Cc2cccc(OC)c2O)C1 (stereo not drawn) | -6.47% (inactive) | – |
| Fc1ccc(-c2ccnc3nc(C4CCC4)nn23)cc1 | 12.1% (inactive) | – |
| Cc1cccc(-n2ccnc2SCC(=O)Nc2cccc3ccccc23)c1C | – | 20 µM (active) |
| CC(=O)N1CCC(N[C@H]2C[C@@H](Cc3cc(CN(C)c4ccccc4)on3)C2(C)C)CC1 | 4.87% [at 87.6 µM] (inactive) | – |
| C=CCn1nc(C(=O)N2CCOCC2)c2c1CCC(NCC1(c3ccccc3)CCCCC1)C2 (stereo not drawn) | 5.82% (inactive) | – |
| CCc1nc2c(c(-c3ccc(O)cc3)n1)CCN(Cc1cccc(OC)c1)CC2 | 7.49% (inactive) | – |
| COc1ccc(-c2cn3cc(C(=O)NCc4ccc(F)cc4)nc3s2)cc1 | -7.67% (inactive) | – |
| O=C(c1ccccc1Cl)N1CCCN(c2cc(-c3ccc(F)cc3)[nH]n2)CC1 | -1.66% (inactive) | – |
| COc1cccc([S+](=O)([O-])N2CCC3(CC(c4cccnc4)=NO3)C2)c1 (stereo not drawn) | 8.12% (inactive) | – |
| COCC(=O)N1CCCC(C(=O)N2CCC3(CC2)CC(=O)Nc2ccccc2O3)C1 (stereo not drawn) | -9.94% (inactive) | – |
| O=C1CCN(S(=O)(=O)c2ccc3c(c2)CCC3)CCCC(c2nc(-c3cnccn3)no2)CCN1 (stereo not drawn) | 11.3% (inactive) | – |
| Cc1ccccc1NC(=O)c1cc2cn(C(C)C)cc2s1 | 2.8% (inactive) | – |
| Cc1noc([C@@H]2CN(CCCc3ccccc3)C[C@H]2CO)n1 | 17% (inactive) | – |
| CC(=O)Nc1cccc(-c2cn(C)c(=O)n3cc(COc4ccnn4C)nc23)c1 | 6.13% [at 87.6 µM] (inactive) | – |
| CCN1C(=O)C2CC3(CCN(C(=O)c4nccn4C)CC3)CN2C1=O (stereo not drawn) | -0.179% (inactive) | – |
| O=C(CSc1nccn1-c1ccc(F)cc1)Nc1cccc2ccccc12 | -16.9% (inactive) | – |
| COc1ccc(NC(=O)c2c(C)oc3ccn(Cc4ccc(F)cc4)c(=O)c23)c(OC)c1 | 1.86% (inactive) | – |
| O=C1NCCCCCCN(Cc2ccncc2)[C@@H]2CN(CC3CC3)CC[C@@H]12 | -21.1% (inactive) | – |

From PubChem BioAssay AID1671194 (National Center for Advancing Translational Sciences (NCATS), 2021)
